Compounds with a hit are over-represented: about 10% of the library has one in this group of screens.
RORgamma inh – ROR gamma (mouse) transcription inhibition; P51450; Drosophila S2 Gal4-RORgamma UAS-luciferase reporter, 20 h; Potency, µM (titrated, usually from 53.6 µM), without a hit: at the highest dose activity change, negative = inhibition, usual class: inhibitors; actives 5.4% (n = 310,000); AID 2551; also: % is scaled to controls: 0 for no effect and ±100 for the full control effect; nearly all actives have a fitted effect of over 60% in size
Target sequence (P51450 whole entry, looked up, the tested form may be a part): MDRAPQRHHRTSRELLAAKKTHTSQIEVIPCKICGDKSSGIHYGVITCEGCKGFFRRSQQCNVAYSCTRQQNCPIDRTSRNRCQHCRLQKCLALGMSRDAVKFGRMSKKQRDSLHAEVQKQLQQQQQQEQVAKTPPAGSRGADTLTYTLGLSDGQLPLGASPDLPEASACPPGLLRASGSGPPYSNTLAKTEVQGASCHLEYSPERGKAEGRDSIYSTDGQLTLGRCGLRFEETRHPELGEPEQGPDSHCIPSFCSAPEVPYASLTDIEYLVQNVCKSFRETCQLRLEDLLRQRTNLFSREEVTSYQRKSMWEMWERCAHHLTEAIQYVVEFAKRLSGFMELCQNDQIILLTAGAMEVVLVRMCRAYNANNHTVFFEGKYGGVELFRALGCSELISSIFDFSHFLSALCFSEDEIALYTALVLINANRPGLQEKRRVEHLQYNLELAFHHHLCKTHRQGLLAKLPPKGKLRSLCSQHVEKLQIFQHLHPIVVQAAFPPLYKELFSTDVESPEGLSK
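Drosophila Schneider cells stably carrying a metallothionein-driven Gal4 DBD–ROR gamma fusion and a UAS-Photinus luciferase reporter were exposed to compound for 1 hr, then induced with copper sulfate (700 uM final) for 20 hr at ambient temperature before luminescence reading.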
VP16 counter – inhibits Gal4-VP16 luciferase reporter, ROR gamma counter-screen; Drosophila S2 Gal4-VP16 UAS-luciferase, luminescence, 20 h; Potency, µM (titrated, usually from 53.6 µM), inactives show top-dose activity, negative = inhibition, actives largely listed as inhibitors; actives 3.5% (n = 310,000);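 also: Gal4-VP16 expression switched on by copper sulfate through the metallothionein promoter; % is scaled to controls: 0 for no effect and ±100 for the full control effect; nearly all actives have a fitted effect of over 50% in size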
MCF10A rerep – DNA re-replication induction in MCF 10a cells. MCF 10A DNA re-replication, Hoechst nuclear intensity, 48 h. Potency, µM (doses to about 46.1 µM), without a hit: top-dose activity, positive = re-replication, actives largely listed as activators. actives 2.9% (n = 350,000); also: % of control where 0% means no effect; nearly all actives have a fitted effect of over 50% in size
SW480 rerep – induces DNA re-replication in SW480 colon adenocarcinoma cells; SW480 DNA re-replication, Hoechst DNA content imaging, 48 h; Potency, µM (doses to about 46.1 µM), inactives show top-dose re-replication activation, usual class: activators; actives 1.8% (n = 340,000); AID 624297; also: % of control where 0% means no effect; nearly all actives have a fitted effect of over 55% in size
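Hoechst fluorescence of nuclei (405 nm excitation, 500-530 nm emission) measured by plate-scanning imager after 48 hr compound exposure at 37 C; re-replication scored as increased number of nuclei with elevated intensity.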
ELG1 repair inh – ELG1-dependent DNA repair inhibition; Potency, µM (doses to about 46.1 µM), for inactives: top-dose activity change, negative = inhibition, usual class: inhibitors; actives 2.3% (n = 330,000); HEK293T ELG1-luciferase reporter, luminescence, 16 h; DNA damage induced by 5-fluorouridine; also: % is scaled to controls: 0 for no effect and ±100 for the full control effect; nearly all actives have a fitted effect of over 55% in size
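DMSO vehicle served as the neutral condition. Each well held 2,000 cells given 5-fluorouridine plus compound; after 16 hr at 37 °C/5% CO2, ONE-Glo was added and luciferase measured 30 min later.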
An asterisk follows results filed as active; ? = inconclusive; . = not tested or not shown; [ ] = dose if it differs, or a comment. Calls follow the shape of the dose curve; as a rule, active = well fitted curve in the direction sought with a large enough effect; inconclusive = small, poorly fitted or top-dose-only effect, or another doubt; inactive = no such curve, though single readings can be large; an effect the other way counts as inactive or inconclusive. Potency is read from the fitted curve at half-maximal effect.

SMILES | RORgamma inh | VP16 counter | MCF10A rerep | SW480 rerep | ELG1 repair inh
COc1ccc(C(C)(C)C)cc1NC(=O)c1cccc(S(=O)(=O)N2CCN(C(C)=O)CC2)c1 | -16.9% | -3.1% | -3.2% | -3.6% | -1.4%
CCOc1ccccc1NC(=O)Cn1nnc(C(=O)NCc2ccco2)c1N | 34.3% | -4.3% | 0.126µM* | ? | 1.2%
COc1ccc(C)cc1NC(=O)C(=O)NNC(=O)COc1ccc(Cl)cc1 | ? | 6.7% | 20.6µM* | -6.5% | ?
O=C(CSC(=S)N1CCOCC1)Nc1nc(=O)c2ccccc2s1 | 12.6µM* | 10µM* | . | . | ?
Cc1cnc(C(=O)Nc2ccccc2-c2ccc(C)o2)cn1 | 7.08µM* | ? | ? | 11.7% | ?
O=C(O)c1cccc(N2C(=O)CSC2=S)c1 | -41.6% | 5.3% | ? | 2.5% | ?
CCCc1n(CC)c2ccccc2[n+]1CC(O)COC1CCCCC1 (centres undefined) | -0.7% | 2.4% | -2.3% | 12.8% | 3.26µM*
COc1ccccc1C(=O)NCc1ccccn1 | 8.91µM* | 13.4% | -2.2% | -95.9% | ?
COc1ccc(C2(CNC(=O)c3ccc(OC)c([N+](=O)[O-])c3)CCCCC2)cc1OC | -9.7%[10 µM] | -4.9% | 1.7% | -92.1% | 14.6µM*
CN(/N=C/c1ccc(Br)o1)C1=NS(=O)(=O)c2ccccc21 | -30.5% | -10.1% | 23.1µM* | ? | -8.3%
CC1CCC(NC(=O)CCN2C(=O)C3C4C=CC(C4)C3C2=O)CC1 (centres undefined) | -0.6% | -6.0% | -5.1% | 17.4% | 2.8%
O=C(NS(=O)(=O)Oc1ccc(Cl)cc1)OC[C@@H]1CCCN2CCCC[C@H]12 | -3.7% | ? | -6.0% | 0.6% | 0.8%
Cn1c(N)c(C(=O)COC(=O)c2ccccc2C(=O)c2ccc(Cl)c([N+](=O)[O-])c2)c(=O)n(C)c1=O | . | . | 11.6µM* | ? | ?
CCOc1ccc2nc(SC3CC(=O)N(c4ccccc4)C3=O)sc2c1 (centres undefined) | 10µM* | 12.6µM* | ? | ? | ?
COc1cc(/C=N/NC(=O)c2cn(-c3cccc(C)n3)cn2)ccc1O | 23.9% | 16.8% | -14.6% | -15.0% | -10.1%
COc1ccc(-n2nc(C(=O)NCC(=O)N3CCN(c4ccccc4OC)CC3)c3ccccc3c2=O)cc1OC | -0.6% | -1.5% | -3.1% | 0.0% | 16.4µM*
CCCn1cnnc1CNC(=O)C1CCC(=O)N(CCc2cccc(F)c2)C1 (centres undefined) | -28.1% | 0.4% | 4.7% | 1.6% | -4.4%
Cc1c(N(C)S(=O)(=O)c2ccc(Cl)c(C(=O)N3CCC(C(N)=O)CC3)c2)c(=O)n(-c2ccccc2)n1C | . | . | 8.3% | 6.51µM* | -15.3%
O=C(N/N=C/c1ccc(OCc2ccccc2)cc1)c1ccncc1 | 12.6µM* | -17.5% | ? | -95.7% | ?
CC(/C=C1\SC(=S)N(NC(=O)c2ccccc2C)C1=O)=C\c1ccccc1 | -25.7% | -11.0% | 10.3µM* | -14.6% | 3.3%
O=[N+]([O-])c1ccccc1/C=N/Nc1nc(N2CCCC2)nc(N2CCCC2)n1 | 12.6µM* | -6.3% | 1.4% | 0.0% | -7.5%
O=C(CCSc1ccccc1)Nc1ccc(S(=O)(=O)Nc2ncccn2)cc1 | 4.7% | 2.3% | -3.7% | 12.3% | -3.2%
O=[N+]([O-])c1ccc(Cl)c(S(=O)(=O)N2CCCCCC2)c1 | -2.9% | -14.0% | 14.8% | 1.6% | -7.6%
c1ccc(Nc2nc(-c3ccccc3)nc3ccccc23)cc1 | 7.2% | -3.4% | ? | ? | -9.7%
CC1=C(C)C(OCCCl)N(c2cc(O)c(Cl)cc2F)C1=O (centres undefined) | 12.4% | 2.4% | 4.5% | 5.6% | -5.5%
SMILES | RORgamma inh | VP16 counter | MCF10A rerep | SW480 rerep | ELG1 repair inh
COc1ccc(C(=S)N2CCN(c3ccccc3C)CC2)cc1 | ? | 6.3% | 11.8% | 12.9% | ?
Cc1ccc2nc(NCC(=O)O)nc(-c3ccccc3)c2c1 | -4.4% | -12.2% | 22.4% | -0.8%[9.22 µM] | 6.5%
Cc1cccc(NC(=S)NC(=O)c2ccc(-c3ccccc3)cc2)n1 | 3.98µM* | ? | 3.9% | -2.8% | ?
CC(=O)Nc1ccc(S(=O)(=O)NNC(=O)c2cccc(Cl)c2)cc1 | 1.8% | -4.7% | 0.5% | -0.5% | -5.4%
O=C(c1ccco1)N1CCN(CCOCCOc2cccc3ccccc23)CC1 | 2.0% | 5.5% | 7.2% | 2.2% | ?
CCOC(=O)C1=NO[C@@]2(C=C(Br)C3(OCCCO3)[C@H]3O[C@H]32)C1 | -17.3%[10 µM] | 3.1%[10 µM] | . | . | .
Cc1c(Cc2ccccc2)c(NCCN(C)C)n2c(nc3ccccc32)c1C#N | 23.3% | -2.7% | 23.1µM* | 29.1µM* | ?
O=c1[nH]c(CN2CCN(c3ccc(O)cc3)CC2)nc2scc(-c3ccc(Cl)cc3)c12 | 20.4% | -26.6% | ? | 3.66µM* | ?
S=C(NN=C1CCCCCC1)Nc1ccc(Cl)cc1 | ? | ? | ? | 15.3% | 19.3%
COc1ccc(-n2c(-c3ccccc3)c[n+]3c2CCC3)cc1 | ? | ? | 0.2% | 2.0% | ?
O=C(NCc1ccco1)c1cnc2ccccn2c1=O | 11.6% | 23.1% | -11.9% | -1.8% | 6.1%
COc1cccc(C(=O)/C=C/Nc2ccc(S(=O)(=O)Nc3cccc(C(C)=O)c3)cc2)c1 | 15.4% | 10µM* | 10.3µM* | 20.6µM* | ?
C/C(=N\NC(N)=O)c1cc(Cl)cc(Cl)c1O | 0.891µM* | 10µM* | 1.8% | ? | -16.3%
N#CN1CCC(NS(=O)(=O)c2ccc(C(F)(F)F)cc2)CC1 | . | . | 14.0% | -5.9% | 13.3%
O=C(N/N=C/c1ccsc1)c1cc(-c2ccncc2)nc2ccccc12 | 11.2µM* | -12.7% | 9.2µM* | 7.31µM* | 2.8%
CC(/C=C/c1ccc2c(c1)OCO2)=N\NC(=O)c1ccccc1 | 5.62µM* | 15.8µM* | 2.2% | -1.5% | 0.0%
Cc1ccc2nc3c(cc(C(=O)NCC4CCCO4)c(=N)n3C3CCCC3)c(=O)n2c1 (centres undefined) | 30.5% | 4.9% | ? | 9.6% | -0.8%
CCOC(=O)C1CCN(C(=O)c2ccc(C)o2)CC1 | . | . | 5.4% | -4.3% | 16.1%
COCCCNC(=O)c1cccn2c(=O)c3cc4ccccc4cc3nc12 | -31.1% | 7.0% | 13µM* | ? | ?
Cc1nc2ccccc2n1Cc1ccc(Br)cc1 | . | . | -1.6% | -2.1% | .
CC(C)(C)c1ccc(C(=O)O/N=C(\N)c2ccccn2)cc1 | 0.159µM* | 5.01µM* | 0.6% | ? | ?
CC(C)C(=O)NC(c1cccc([N+](=O)[O-])c1)c1c(O)ccc2ccccc12 (centres undefined) | 3.0% | 6.6% | -3.3% | 2.7% | 5.6%
